We go through 5 compounds from PubChem BioAssay (NCATS).

SMILES strings stand for the structures. Several values for one entry are separate records, joined by “and”; a condition that tells them apart may be missing. Identical values can stand only once. Values without a mark were called inactive. Inconclusive results are not listed. Activity calls are given as the source filed them. Unless noted, calls come from the whole dose curve; as a rule, active = well fitted curve in the direction sought with a large enough effect; inconclusive = small, poorly fitted or top-dose-only effect, or another doubt; inactive = no such curve, though single readings can be large; an effect the other way counts as inactive or inconclusive.

Assay [1] in a line: Cell Viability - BJ (AID 421; calls by dose curve;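 note: potency is the fitted concentration of half-maximal effect; cells exposed to compound for 40 hours at 37 °C before readout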). The conditions noted are these: BJ fibroblast viability, qHTS. The essentials: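 Quantitative HTS: ATP depletion in BJ cells after 40 hr compound exposure in complete culture medium, detected with CellTiter-Glo; AC50 from standard Hill fits.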
Assay [2] can be described thus: Cellular Toxicity (caspase-3) HUV-EC-C (AID 656). Conditions: HUV-EC-C cells, caspase-3 activation (apoptosis), vehicle = 0, 100 µM tamoxifen = 100%; series mostly up to 92.2 µM. The essentials:
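Luminescent Caspase-Glo 3/7 readout after 16 h, 37 °C compound exposure of HUV-EC-C endothelial cells, 1000 per well, complete medium. AC50 derived by Hill fitting, with DMSO as baseline and 100 uM tamoxifen as full activation.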

The nature of assay [3]: Cellular Toxicity (caspase-3) MRC-5 (AID 659). The conditions noted are these: MRC-5 cells, luminescence, normalized: DMSO 0%, 10 µM staurosporine 100%; series mostly up to 91.7 µM. The method in brief:
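Concentration-dependent caspase 3/7 activation is measured in human normal lung fibroblasts (MRC-5) following 16-hour treatment. AC50 values come from standard Hill-equation modeling of luminescence normalized to DMSO and 10 uM staurosporine.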

Assay [4] in a line: Cellular Toxicity (caspase-3) Mesangial (AID 660).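 Note: combined caspase 3 and 7 activity read by Caspase-Glo luminescence; cells exposed to compound for 16 h before the caspase read.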 Conditions: mesangial cells, normalized: DMSO 0%, 100 µM tamoxifen 100%; series mostly up to 91.7 µM. The essentials:
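Mesangial cells, 1000/well, 5 h settle at 37 °C; compound 16 h, 37 °C; Caspase-Glo 3/7 reagent 20 min RT; luminescence. Norm.: DMSO = 0%, tamoxifen 100 uM = 100%. AC50, Hill fit.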

The nature of assay [5]: Cellular Toxicity (caspase-3) SK-N-SH (AID 661). Conditions: SK-N-SH caspase-3 activation, qHTS; series mostly up to 91.7 µM. The essentials: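 Human neuroblastoma SK-N-SH, 1500 cells/well, 5 hr pre-incubation, then compound 16 hr, 37 °C. Caspase-Glo 3/7 reagent, 1 hr RT, luminescence. Norm. to DMSO/10 uM staurosporine; Hill-fit AC50.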
Assay [6] can be described thus: Cellular Toxicity (caspase-3) Hek293 (AID 664).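 Note: cells exposed to compound for 16 h at 37 °C before readout.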 The conditions noted are these: HEK293 caspase-3 activation, DMSO = 0%, 100 µM tamoxifen = 100%; at 92.2 µM (top of the series). The essentials: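 Cells plated, 5 hr at 37 °C; compounds added; 16 hr at 37 °C; Caspase-Glo 3/7 reagent, 20 min RT; luminescence read. Activation expressed relative to DMSO and 100 uM tamoxifen, AC50 by Hill model.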

A short description of assay [7]: Cellular Toxicity (caspase-3) NIH 3T3 (AID 666).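 Note: caspase signal read after 16 h compound exposure; 0% = DMSO basal and 100% = 100 µM tamoxifen stimulation.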 Conditions: NIH 3T3 caspase-3 activation, apoptosis/toxicity; series mostly up to 92.2 µM. The method in brief:
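Luminescence from aminoluciferin released by caspase-3/7 cleavage of a peptide substrate served as read-out. Mouse fibroblast NIH 3T3 cells were exposed to compounds over a concentration range for 16 hours, and AC50 values came from standard Hill modelling.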

Assay [8] deals with Cytochrome P450 3A4 (Homo sapiens) (UniProt P08684). Nature of the assay: qHTS Assay for Inhibitors and Substrates of Cytochrome P450 3A4 (AID 884). Note: nearly all actives have a fitted effect of over 50% in size. Note: potency is the fitted concentration of half-maximal effect. Conditions: recombinant CYP3A4, Luciferin-PPXE luminescence; series mostly up to 57.1 µM. The essentials:
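20 nM human CYP3A4 with 25 uM Luciferin-PPXE (at KM) in 200 mM KPO4, preincubated 10 min with compound; NADPH regeneration started a 60 min RT reaction. Luciferin detected by luminescence, normalized to 57 uM ketoconazole as full inhibition.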

The nature of assay [9]: MultiTox-Fluor Cytotoxicity Assay - LYMP1-001 - Dead Cells (AID 946).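 Note: 0% = DMSO and 100% = tetraoctylammonium bromide.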 The conditions noted are these: LYMP1-001 lymphoblastoid cells, dead-cell protease fluorescence; series mostly up to 92.2 µM. The essentials:
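In this qHTS, 15 uM tetraoctylammonium bromide defined 100% and DMSO defined basal activity. Lymphoblastoid cells (LYMP1-001, 2500 per well) received compound for 16 hr at 37 C before a fluorogenic dead-cell substrate readout at 485/520 nm.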

Assay [10] is described as follows: Cell Viability - LYMP1-002 - Assay at 16 hr (AID 948).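 Note: 0% = DMSO alone and full effect = 92 µM tetraoctylammonium bromide.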 The conditions noted are these: LYMP1-002 lymphoblastoid cell viability; series mostly up to 92.2 µM. The method in brief: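 ATP luminescence (CellTiter-Glo) was measured after 16 hr compound exposure at 37 C of 2500 lymphoblastoid LYMP1-002 cells per well. Concentration-response curves were fitted with the Hill equation to give AC50.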

The nature of assay [11]: MultiTox-Fluor Cytotoxicity Assay - LYMP1-003 - Live Cells (AID 962).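 Note: cells exposed to compound for 16 hours at 37 °C; 0% = DMSO only and full loss = 92 µM tetraoctylammonium bromide; cytotoxic hits lower the live-cell protease signal.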 The conditions noted are these: LYMP1-003 lymphoblastoid cells, MultiTox-Fluor live-cell protease fluorescence; series mostly up to 92.2 µM. The method in brief: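 qHTS, 1536-well; 2500 cells/well LYMP1-003; 5 hr 37 C settle; cpd 16 hr 37 C; MultiTox-Fluor reagent 60 min RT; live-cell protease fluor. 405/510; Hill-fit AC50; tetraoctylammonium bromide pos. ctrl.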

A short description of assay [12]: Cell Viability - LYMP2-003 (AID 965).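 Note: cells exposed to compounds for 24 h before reading; 0% = DMSO only and full effect = 92 µM tetraoctylammonium bromide; nearly all actives have a fitted effect of over 50% in size.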 The conditions noted are these: LYMP2-003 lymphoblastoid cell viability; series mostly up to 92.2 µM. The method in brief: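 CellTiter-Glo luminescence quantified ATP loss after 24 h compound treatment of LYMP2-003 lymphoblastoid cells at 37 C. Titration series were fitted with the standard Hill equation to give AC50.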
Assay [13] can be described thus: Cell Viability - LYMP2-026 (AID 989). Note: % is set by controls: 0 for no effect and ±100 for the full control effect; nearly all actives have a fitted effect of over 50% in size. Conditions: LYMP2-026 lymphoblastoid cell viability, qHTS; series mostly up to 92.2 µM. The method in brief: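 Luminescent ATP signal (CellTiter-Glo, 30 min room temperature) measures viable lymphoblastoid cells after 24 hr compound treatment at 37 C. Decreased ATP reflects acute toxicity; AC50 values come from Hill-equation modeling.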

The nature of assay [14]: Cell Viability - LYMP1-002 - Assay at 40 hr (AID 994).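 Note: 0% = DMSO only and full inhibition = 92 µM tetraoctylammonium bromide; nearly all actives have a fitted effect of over 60% in size.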 The conditions noted are these: LYMP1-002 lymphoblastoid cell viability; series mostly up to 92.2 µM. The essentials: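 Luminescent ATP signal served as the viability readout, with decreases taken as toxicity. Cells were treated with compounds across a concentration range for 40 hours at 37 C, and AC50 values came from standard Hill modeling.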

The nature of assay [15]: qHTS Assay for Identification of Small Molecule Inducers of Hypoxia Response (AID 2120; active = well fitted curve in the direction sought with a large enough effect in the signal ratio, with a control signal flat, not every such curve was filed as active; the % refers to the signal ratio; note: 0% is about no effect). The conditions noted are these: hypoxia response reporter cells, beta-lactamase ratio readout; series mostly up to 104 µM. The essentials:
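ME-180 HRE-bla cells plated in Opti-MEM/0.5% dialyzed FBS, rested 4-5 h, then dosed with compound titrations by pin tool. After 17 h at 37 degrees C, CCF4 dye loaded 2.5 h at RT; 460/530 nm ratio gave %Activity and AC50.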

Assay [16] is described as follows: qHTS assay for environmental chemicals that activate the Aryl hydrocarbon Receptor (AhR) signaling pathway (AID 651777). For activation: % of control where 0% means no effect. Note: nearly all actives have a fitted effect of over 15% in size. Note: potency is the fitted concentration of half-maximal effect. The conditions noted are these: 1A2-DRE human hepatoma cells, luciferase, 24 h; activation: stronger effect = higher value. The method in brief: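 Luminescence (One-Glo, 30 min, room temperature) reports AhR-driven luciferase in stably transfected human hepatoma cells bearing DRE and CYP1A2 promoter. Cells (1,200/well) were treated with compound for 24 hr at 37 C in qHTS format.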

Assay [17] deals with Peroxisome proliferator-activated receptor alpha (Homo sapiens) (UniProt Q07869). Nature of the assay: qHTS assay for small molecule agonists of the peroxisome proliferator-activated receptor alpha (PPARalpha) signaling pathway (AID 651778). Note: % of control where 0% means no effect. Conditions: PathHunter PPARalpha complementation, chemiluminescence, 6 h; stronger effect = higher value. The method in brief:
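Chemiluminescence from complemented enzyme reported PPARalpha activation in cells after 6 hr of compound treatment at 37 C. The detection reagent was incubated for 60 min at room temperature, and compounds were scored as agonists.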

Assay [18] is described as follows: qHTS assay for small molecule agonists of the antioxidant response element (ARE) signaling pathway measured by Nrf2-dependant transcriptional activity - cell viability counter screen (AID 720653; active = well fitted curve in the direction sought with a large enough effect in the repeat runs; an effect the other way counts as inactive or inconclusive; note: % is set by controls: 0 for no effect and ±100 for the full control effect). The conditions noted are these: ARE-bla HepG2 viability, CellTiter-Glo ATP luminescence, 16 h; stronger effect = lower value. The method in brief: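 Cytotoxicity counter screen: intracellular ATP quantified by CellTiter-Glo luminescence in the same ARE-bla HepG2 plates, after 16 h compound exposure and a 2 h beta-lactamase substrate step.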

Assay [19] in a line: qHTS assay for cell viability of the p53RE-bla HCT-116 cell line (AID 743292). Note: % is set by controls: 0 for no effect and ±100 for the full control effect; nearly all actives have a fitted effect of over 55% in size. The conditions noted are these: p53RE-bla HCT-116 viability, ATP luminescence, 16 h; series mostly up to 95 µM. The essentials:
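ATP-based luminescent viability (CellTiter-Glo, 30 min RT) after 16 h compound treatment at 37 C of p53RE-bla HCT-116 cells, seeded at 4,000 cells/well and rested 5 h before dosing.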

Sequence of Peroxisome proliferator-activated receptor alpha (Homo sapiens) (Q07869 whole entry, looked up): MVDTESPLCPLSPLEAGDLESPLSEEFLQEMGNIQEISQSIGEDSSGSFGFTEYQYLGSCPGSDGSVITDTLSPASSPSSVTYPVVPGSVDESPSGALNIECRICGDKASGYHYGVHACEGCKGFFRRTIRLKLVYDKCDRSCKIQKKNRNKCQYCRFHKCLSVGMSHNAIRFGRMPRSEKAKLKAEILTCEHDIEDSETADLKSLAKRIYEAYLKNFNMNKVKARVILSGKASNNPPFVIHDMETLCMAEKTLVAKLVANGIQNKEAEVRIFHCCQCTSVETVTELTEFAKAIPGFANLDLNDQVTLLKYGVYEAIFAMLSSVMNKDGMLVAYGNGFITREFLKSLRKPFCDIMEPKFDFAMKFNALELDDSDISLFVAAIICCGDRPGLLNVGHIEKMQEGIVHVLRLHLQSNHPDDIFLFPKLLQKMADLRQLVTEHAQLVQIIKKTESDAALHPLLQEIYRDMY
Sequence of Cytochrome P450 3A4 (Homo sapiens) (P08684 whole entry, looked up): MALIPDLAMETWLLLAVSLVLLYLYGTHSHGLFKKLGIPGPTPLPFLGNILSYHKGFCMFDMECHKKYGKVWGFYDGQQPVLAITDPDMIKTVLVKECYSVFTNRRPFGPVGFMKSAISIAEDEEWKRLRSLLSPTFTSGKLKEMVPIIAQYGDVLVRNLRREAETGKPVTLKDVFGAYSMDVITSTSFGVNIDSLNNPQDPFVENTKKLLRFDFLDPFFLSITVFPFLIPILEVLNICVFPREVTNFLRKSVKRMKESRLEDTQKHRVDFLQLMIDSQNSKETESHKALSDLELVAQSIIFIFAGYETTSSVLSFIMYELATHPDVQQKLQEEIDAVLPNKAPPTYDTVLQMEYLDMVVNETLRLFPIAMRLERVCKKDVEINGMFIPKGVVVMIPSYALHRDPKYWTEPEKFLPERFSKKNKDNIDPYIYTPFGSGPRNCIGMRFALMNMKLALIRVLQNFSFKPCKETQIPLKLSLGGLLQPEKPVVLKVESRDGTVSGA

Take `O=C(O)c1cc(Cl)ccc1Cl`: the Potency in assay [1] is greater than 92 µM. The compound was called inactive in assay [2], in [3], in [4], in [9], in assay [10] and in [11]. For the same compound, the Potency result in assay [5], in assay [7], in assay [8], in [12], in [13] and in [14] was “inactive” each time. The Potency result in assay [15] and in assay [19] was “inactive” each time. The caspase-3 activation in assay [6] was -1.49%. Besides, in assay [16], the activation was -1.02%. In addition, the max response is 5.32% in assay [17] and -0.443% in assay [18].

`Cc1ccc([N+](=O)[O-])cc1`: the Potency in assay [1] was greater than 92 µM. The call in [2], in assay [3], in assay [4], in [9], in assay [10] and in [11] was inactive. Besides, the Potency entry in [5], in assay [7], in assay [8], in assay [12], in assay [13] and in assay [14] was “inactive” each time. Moreover, the Potency entry in [15] and in assay [19] was “inactive” each time. For the same compound, the caspase-3 activation in [6] is -0.449%. Moreover, in [16], the activation is -0.408%. Moreover, the figures for the max response in assay [17] and in assay [18] were -0.114% and -6.34%, respectively.

As to `Cc1cc(-c2cc(C)c(N)c(C)c2)cc(C)c1N`, the Potency in [1] was greater than 92 µM; in [8], 25.1 µM (active); in assay [16] it was 10 µM (active). Further, the result in assay [2], in assay [3], in assay [4], in [9], in assay [10] and in assay [11] was inactive. Also, the Potency entry in assay [5], in [7], in assay [12], in [13], in assay [14] and in assay [15] was “inactive” in each case. Moreover, in assay [19], the Potency entry was “inactive”. Moreover, the caspase-3 activation in assay [6] is -0.121%. The values for the max response in [17] and in assay [18] were -3.9% and -5.77%, respectively.

For `Nc1ccc(Cc2ccc(N)cc2)cc1`, the Potency in assay [1] is greater than 92 µM; in assay [8] it was 25.1 µM (active). The outcome in [2], in [3], in assay [4], in assay [9], in [10] and in assay [11] was inactive. For the same compound, the Potency entry in [5], in assay [7], in assay [12], in assay [13], in assay [14] and in assay [15] was “inactive” each time. The Potency result in assay [19] was “inactive”. Further, the caspase-3 activation in assay [6] was 0.697%. The activation in assay [16] was 1.41% and 1.54%. For the same compound, the max response was -4.91% and -1.61% in assay [17]; -0.954% and 9.87% in [18].

As for `CCN(N=O)C(N)=O`, the Potency in assay [1] was greater than 92 µM. In addition, the call in [2], in assay [3], in assay [4], in assay [9], in [10] and in assay [11] was inactive. For the same compound, the Potency entry in assay [5], in assay [7], in assay [8], in [12], in [13] and in assay [14] was “inactive” throughout. Also, the Potency result in [15] and in assay [19] was “inactive” in each case. Also, the caspase-3 activation in [6] was 0.506%. For the same compound, in assay [16], the activation was 0.0477%. Moreover, the max response in [17] was 1.39%; in assay [18], 1.02%.
